Measured values from PMC7862700, “An all-to-all approach to the identification of sequence-specific readers for epigenetic DNA modifications on cytosine”.

How the values were obtained:
Assay in all cases: DAPPL (digital affinity profiling via proximity ligation, sequencing); 10 mM Tris-HCl pH 7.5, 50 mM NaCl, 1 mM DTT, 4% glycerol, room temperature, 30 min; GST-TFs on glutathione beads, 16-mer random dsDNA library, 0.1% formaldehyde crosslink after washing; high values mean tight binding
FLI1 = molecular target: T1, FLI1 (Homo sapiens, UniProt Q01543 1-452); settings: protein: recombinant; tags: N-terminal GST; dsDNA, one strand shown
T1 sequence: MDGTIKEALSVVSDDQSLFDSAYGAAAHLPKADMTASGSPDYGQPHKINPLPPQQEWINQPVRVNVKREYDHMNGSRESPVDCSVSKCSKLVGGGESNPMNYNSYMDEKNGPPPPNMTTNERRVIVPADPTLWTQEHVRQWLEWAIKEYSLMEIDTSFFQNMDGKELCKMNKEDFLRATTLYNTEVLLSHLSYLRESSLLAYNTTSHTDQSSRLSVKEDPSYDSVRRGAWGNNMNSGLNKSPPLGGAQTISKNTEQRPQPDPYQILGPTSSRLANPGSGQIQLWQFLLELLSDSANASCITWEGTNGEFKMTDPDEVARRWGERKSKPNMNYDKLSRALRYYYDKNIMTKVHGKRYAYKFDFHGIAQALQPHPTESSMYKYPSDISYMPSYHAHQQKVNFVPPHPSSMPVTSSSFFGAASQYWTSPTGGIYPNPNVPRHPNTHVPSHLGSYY
In short: (§1)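 Binding signal is given per hexamer as its read frequency for a factor divided by its frequency in the tag-only sample. GST-fused human transcription factors were expressed in yeast, captured on glutathione beads, barcoded with DNA and pooled with that sample, then incubated with 200 nmole of a 16-mer random double-stranded DNA library in Tris/NaCl/DTT/glycerol buffer for 30 min at room temperature. The pools were then washed, crosslinked, proximity-ligated, amplified by PCR and sequenced on an Illumina NextSeq500.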

ELK1 = molecular target: T2, ELK1 (Homo sapiens, UniProt P19419 1-428); settings: protein: recombinant; tags: N-terminal GST; dsDNA, one strand shown
T2 sequence: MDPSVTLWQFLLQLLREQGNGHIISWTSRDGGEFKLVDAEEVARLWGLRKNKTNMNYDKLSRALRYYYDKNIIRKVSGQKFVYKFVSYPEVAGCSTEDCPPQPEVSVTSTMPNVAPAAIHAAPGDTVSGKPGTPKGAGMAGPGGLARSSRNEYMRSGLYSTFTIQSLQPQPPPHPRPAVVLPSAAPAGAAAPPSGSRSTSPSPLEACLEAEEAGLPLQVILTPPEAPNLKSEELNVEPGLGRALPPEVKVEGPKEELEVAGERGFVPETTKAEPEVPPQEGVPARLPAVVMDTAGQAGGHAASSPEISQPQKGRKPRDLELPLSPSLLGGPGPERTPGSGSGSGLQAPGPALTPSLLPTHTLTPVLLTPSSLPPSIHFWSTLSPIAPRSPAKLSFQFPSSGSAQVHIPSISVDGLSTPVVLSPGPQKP
In short: as §1

GABPA = molecular target: T3, GABPA (Homo sapiens, UniProt Q06546 1-454); settings: protein: recombinant; tags: N-terminal GST; dsDNA, one strand shown
T3 sequence: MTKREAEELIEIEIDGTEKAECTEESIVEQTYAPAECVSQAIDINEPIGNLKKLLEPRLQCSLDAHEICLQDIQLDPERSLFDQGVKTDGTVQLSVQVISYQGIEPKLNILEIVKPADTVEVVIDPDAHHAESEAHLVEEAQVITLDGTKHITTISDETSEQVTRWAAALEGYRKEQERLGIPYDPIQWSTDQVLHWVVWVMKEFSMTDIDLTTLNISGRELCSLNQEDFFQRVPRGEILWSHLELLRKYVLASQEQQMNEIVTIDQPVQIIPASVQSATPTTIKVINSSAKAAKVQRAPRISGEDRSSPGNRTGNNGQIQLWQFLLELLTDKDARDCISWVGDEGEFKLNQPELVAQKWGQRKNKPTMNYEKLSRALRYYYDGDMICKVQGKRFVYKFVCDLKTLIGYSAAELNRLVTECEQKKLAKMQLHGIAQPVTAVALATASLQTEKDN
In short: as §1

ERG = molecular target: T4, ERG (Homo sapiens, UniProt P11308 1-479); settings: protein: recombinant; tags: N-terminal GST; dsDNA, one strand shown
T4 sequence: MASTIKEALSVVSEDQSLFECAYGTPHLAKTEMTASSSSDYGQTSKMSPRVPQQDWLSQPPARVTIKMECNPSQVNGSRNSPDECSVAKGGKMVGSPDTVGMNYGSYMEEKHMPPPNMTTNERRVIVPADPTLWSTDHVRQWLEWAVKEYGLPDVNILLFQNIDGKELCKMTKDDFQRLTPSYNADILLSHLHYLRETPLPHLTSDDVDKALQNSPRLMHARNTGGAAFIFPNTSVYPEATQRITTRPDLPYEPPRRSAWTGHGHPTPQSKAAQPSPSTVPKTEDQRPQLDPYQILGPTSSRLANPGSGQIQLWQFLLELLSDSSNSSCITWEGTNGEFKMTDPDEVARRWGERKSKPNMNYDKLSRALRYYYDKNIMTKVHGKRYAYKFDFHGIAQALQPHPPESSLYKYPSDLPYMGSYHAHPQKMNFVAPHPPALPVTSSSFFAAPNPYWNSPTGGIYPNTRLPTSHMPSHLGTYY
In short: as §1

ELF1 = ELF1 (Homo sapiens, UniProt P32519 1-619); settings: protein: recombinant; tags: N-terminal GST; dsDNA, one strand shown
In short: as §1

EHF = molecular target: T5, EHF (Homo sapiens, UniProt Q9NZC4 1-300); settings: protein: recombinant; tags: N-terminal GST; dsDNA, one strand shown
T5 sequence: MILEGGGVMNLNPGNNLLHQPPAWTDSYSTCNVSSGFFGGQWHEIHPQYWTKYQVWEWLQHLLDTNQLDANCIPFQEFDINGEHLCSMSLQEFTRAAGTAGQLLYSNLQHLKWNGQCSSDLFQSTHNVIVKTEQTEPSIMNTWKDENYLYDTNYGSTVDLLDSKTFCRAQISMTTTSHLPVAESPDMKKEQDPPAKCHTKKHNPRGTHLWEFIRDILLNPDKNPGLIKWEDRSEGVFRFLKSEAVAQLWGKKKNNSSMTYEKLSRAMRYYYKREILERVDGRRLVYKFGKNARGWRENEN
In short: as §1

SPI1 = SPI1 (Homo sapiens, UniProt P17947 1-270); settings: protein: recombinant; tags: N-terminal GST; dsDNA, one strand shown
In short: as §1

SPIB = SPIB (Homo sapiens, UniProt Q01892 1-262); settings: protein: recombinant; tags: N-terminal GST; dsDNA, one strand shown
In short: as §1

ELK3 = molecular target: T6, ELK3 (Homo sapiens, UniProt P41970 1-407); settings: protein: recombinant; tags: N-terminal GST; dsDNA, one strand shown
T6 sequence: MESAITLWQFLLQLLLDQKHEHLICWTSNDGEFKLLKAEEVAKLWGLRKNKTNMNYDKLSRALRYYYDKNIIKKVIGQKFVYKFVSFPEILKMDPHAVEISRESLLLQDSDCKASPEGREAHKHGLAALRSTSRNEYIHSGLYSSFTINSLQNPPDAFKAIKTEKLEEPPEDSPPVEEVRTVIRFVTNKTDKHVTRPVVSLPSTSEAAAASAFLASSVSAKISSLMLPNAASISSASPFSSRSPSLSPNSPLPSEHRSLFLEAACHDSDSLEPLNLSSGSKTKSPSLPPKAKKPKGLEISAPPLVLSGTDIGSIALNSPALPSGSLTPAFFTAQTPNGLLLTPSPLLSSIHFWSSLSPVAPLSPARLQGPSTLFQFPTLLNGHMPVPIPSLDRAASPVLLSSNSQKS
In short: as §1

FEV = molecular target: T7, FEV (Homo sapiens, UniProt Q99581 1-238); settings: protein: recombinant; tags: N-terminal GST; dsDNA, one strand shown
T7 sequence: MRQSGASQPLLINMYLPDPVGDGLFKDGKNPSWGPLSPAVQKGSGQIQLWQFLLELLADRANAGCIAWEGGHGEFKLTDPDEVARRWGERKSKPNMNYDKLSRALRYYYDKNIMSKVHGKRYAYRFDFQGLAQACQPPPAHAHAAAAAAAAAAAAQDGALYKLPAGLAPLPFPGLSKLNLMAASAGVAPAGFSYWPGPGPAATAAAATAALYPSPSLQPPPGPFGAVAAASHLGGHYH
In short: as §1

ETV5 = ETV5 (Homo sapiens, UniProt P41161 1-510); settings: protein: recombinant; tags: N-terminal GST; dsDNA, one strand shown
In short: as §1

HSF1 = HSF1 (Homo sapiens, UniProt Q00613 1-529); settings: protein: recombinant; tags: N-terminal GST; chain copies: 3; dsDNA, one strand shown
In short: as §1

SPIC = molecular target: T8, SPIC (Homo sapiens, UniProt Q8N5J4 1-248); settings: protein: recombinant; tags: N-terminal GST; dsDNA, one strand shown
T8 sequence: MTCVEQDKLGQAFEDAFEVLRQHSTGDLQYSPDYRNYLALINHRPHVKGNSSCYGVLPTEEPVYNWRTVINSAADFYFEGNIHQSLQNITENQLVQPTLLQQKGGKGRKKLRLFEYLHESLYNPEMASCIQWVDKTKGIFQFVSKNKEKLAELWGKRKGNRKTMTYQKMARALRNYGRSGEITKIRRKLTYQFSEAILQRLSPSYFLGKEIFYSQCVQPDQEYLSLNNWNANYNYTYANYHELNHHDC
In short: as §1

ELF4 = ELF4 (Homo sapiens, UniProt Q99607 1-663); settings: protein: recombinant; tags: N-terminal GST; dsDNA, one strand shown
In short: as §1

ELK4 = molecular target: T9, ELK4 (Homo sapiens, UniProt P28324-2 1-405); settings: protein: recombinant; tags: N-terminal GST; dsDNA, one strand shown
T9 sequence: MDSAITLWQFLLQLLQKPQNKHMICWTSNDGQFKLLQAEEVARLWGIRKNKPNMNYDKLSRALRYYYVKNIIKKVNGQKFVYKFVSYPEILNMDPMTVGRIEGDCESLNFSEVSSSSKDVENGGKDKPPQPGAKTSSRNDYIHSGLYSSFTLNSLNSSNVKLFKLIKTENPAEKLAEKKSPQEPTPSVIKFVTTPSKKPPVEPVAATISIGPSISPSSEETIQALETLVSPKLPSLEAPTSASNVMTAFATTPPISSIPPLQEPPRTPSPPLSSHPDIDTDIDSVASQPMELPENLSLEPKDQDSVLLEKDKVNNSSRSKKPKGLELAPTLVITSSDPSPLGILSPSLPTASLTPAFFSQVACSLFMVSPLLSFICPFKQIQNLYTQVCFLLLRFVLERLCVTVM
In short: as §1

ETV2 = molecular target: T10, ETV2 (Homo sapiens, UniProt O00321 1-342); settings: protein: recombinant; tags: N-terminal GST; dsDNA, one strand shown
T10 sequence: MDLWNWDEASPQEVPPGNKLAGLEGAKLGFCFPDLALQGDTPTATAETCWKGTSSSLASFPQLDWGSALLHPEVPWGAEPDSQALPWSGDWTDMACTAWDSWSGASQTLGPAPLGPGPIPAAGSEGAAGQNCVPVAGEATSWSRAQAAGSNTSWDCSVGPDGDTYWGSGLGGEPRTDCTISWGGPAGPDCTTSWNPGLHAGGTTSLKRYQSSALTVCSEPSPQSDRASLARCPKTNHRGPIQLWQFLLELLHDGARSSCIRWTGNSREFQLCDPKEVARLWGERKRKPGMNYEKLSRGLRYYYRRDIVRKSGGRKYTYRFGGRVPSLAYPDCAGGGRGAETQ
In short: as §1

ELF3 = molecular target: T11, ELF3 (Homo sapiens, UniProt P78545 1-371); settings: protein: recombinant; tags: N-terminal GST; dsDNA, one strand shown
T11 sequence: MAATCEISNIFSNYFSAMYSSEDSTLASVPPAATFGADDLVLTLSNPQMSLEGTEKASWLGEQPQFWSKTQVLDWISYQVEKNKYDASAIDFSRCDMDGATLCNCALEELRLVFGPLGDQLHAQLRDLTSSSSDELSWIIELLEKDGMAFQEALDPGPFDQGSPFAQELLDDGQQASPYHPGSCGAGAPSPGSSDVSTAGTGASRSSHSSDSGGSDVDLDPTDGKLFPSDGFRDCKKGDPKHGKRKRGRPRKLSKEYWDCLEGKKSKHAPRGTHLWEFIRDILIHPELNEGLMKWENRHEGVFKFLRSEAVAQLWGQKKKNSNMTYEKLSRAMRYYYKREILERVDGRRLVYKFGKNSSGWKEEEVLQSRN
In short: as §1

CRX = CRX (Homo sapiens, UniProt O43186 1-299); settings: protein: recombinant; tags: N-terminal GST; dsDNA, one strand shown
In short: as §1

ETV1 = ETV1 (Homo sapiens, UniProt P50549 1-477); settings: protein: recombinant; tags: N-terminal GST; dsDNA, one strand shown
In short: as §1

SPIB, sequence (Q01892 whole entry): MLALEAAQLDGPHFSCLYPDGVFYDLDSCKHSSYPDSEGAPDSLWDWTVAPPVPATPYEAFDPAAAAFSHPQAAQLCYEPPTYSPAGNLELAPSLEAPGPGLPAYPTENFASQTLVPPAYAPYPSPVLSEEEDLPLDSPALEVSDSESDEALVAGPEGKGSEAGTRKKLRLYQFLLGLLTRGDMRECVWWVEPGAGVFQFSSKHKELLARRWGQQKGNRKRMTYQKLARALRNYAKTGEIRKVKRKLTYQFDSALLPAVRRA
ETV5, sequence (P41161 whole entry): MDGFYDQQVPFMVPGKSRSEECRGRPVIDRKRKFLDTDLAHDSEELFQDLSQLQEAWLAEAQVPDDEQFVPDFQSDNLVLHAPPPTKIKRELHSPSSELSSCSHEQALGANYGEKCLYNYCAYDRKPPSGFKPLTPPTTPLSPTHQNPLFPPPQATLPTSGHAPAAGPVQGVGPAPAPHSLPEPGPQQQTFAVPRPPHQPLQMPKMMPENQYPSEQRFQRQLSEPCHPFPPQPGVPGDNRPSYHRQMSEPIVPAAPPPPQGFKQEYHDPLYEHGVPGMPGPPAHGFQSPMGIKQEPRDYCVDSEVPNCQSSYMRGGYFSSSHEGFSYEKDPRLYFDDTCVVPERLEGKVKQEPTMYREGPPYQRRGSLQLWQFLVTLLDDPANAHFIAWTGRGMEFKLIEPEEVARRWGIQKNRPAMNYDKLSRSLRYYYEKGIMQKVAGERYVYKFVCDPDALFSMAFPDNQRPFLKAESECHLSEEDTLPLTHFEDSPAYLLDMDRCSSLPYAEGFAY
ELF4, sequence (Q99607 whole entry): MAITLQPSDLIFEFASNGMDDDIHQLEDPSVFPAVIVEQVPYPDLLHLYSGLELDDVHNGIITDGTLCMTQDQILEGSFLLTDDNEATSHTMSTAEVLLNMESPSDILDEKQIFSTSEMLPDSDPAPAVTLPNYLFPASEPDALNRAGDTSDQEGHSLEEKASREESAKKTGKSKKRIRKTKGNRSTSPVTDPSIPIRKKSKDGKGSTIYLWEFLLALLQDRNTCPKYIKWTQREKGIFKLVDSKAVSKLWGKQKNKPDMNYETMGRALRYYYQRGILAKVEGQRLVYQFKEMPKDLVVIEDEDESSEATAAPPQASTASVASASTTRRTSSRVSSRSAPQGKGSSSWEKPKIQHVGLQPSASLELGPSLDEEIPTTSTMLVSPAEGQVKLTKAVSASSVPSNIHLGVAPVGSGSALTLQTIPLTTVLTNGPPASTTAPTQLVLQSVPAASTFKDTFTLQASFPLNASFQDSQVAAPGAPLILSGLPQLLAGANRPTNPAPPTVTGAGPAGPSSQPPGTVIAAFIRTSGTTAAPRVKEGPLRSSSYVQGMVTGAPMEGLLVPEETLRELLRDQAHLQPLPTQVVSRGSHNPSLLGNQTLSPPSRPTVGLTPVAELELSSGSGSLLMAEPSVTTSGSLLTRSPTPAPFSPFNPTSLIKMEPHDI
ELF1, sequence (P32519 whole entry): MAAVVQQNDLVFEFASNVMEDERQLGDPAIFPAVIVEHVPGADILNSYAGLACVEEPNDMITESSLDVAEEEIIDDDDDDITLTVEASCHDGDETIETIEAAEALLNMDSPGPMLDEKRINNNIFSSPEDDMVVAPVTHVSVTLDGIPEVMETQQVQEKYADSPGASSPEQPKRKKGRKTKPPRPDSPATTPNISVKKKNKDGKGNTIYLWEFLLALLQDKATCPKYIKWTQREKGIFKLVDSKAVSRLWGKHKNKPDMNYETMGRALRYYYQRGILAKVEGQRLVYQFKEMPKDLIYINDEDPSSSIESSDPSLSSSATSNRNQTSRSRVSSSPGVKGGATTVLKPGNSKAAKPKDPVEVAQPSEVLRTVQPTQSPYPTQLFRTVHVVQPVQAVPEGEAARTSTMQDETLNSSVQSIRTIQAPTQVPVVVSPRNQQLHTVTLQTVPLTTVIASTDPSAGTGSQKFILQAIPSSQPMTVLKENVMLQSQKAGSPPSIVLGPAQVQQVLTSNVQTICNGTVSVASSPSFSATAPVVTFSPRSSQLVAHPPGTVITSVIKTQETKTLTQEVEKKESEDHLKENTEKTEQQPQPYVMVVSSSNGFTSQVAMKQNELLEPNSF
HSF1, sequence (Q00613 whole entry): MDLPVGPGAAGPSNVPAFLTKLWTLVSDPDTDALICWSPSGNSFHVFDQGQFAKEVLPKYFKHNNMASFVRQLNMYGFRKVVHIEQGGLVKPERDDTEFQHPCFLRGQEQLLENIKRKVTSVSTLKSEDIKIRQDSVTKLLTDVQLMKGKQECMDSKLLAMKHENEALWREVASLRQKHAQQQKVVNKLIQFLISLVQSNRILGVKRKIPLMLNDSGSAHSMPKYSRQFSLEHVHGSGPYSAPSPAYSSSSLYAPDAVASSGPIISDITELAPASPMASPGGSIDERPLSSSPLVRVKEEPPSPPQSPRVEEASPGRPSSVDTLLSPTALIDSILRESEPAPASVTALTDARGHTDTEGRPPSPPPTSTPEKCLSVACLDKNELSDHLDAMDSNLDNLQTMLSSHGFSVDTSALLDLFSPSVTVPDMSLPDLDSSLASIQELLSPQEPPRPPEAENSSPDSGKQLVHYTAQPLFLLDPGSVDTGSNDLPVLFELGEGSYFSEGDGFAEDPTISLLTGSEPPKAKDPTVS
CRX, sequence (O43186 whole entry): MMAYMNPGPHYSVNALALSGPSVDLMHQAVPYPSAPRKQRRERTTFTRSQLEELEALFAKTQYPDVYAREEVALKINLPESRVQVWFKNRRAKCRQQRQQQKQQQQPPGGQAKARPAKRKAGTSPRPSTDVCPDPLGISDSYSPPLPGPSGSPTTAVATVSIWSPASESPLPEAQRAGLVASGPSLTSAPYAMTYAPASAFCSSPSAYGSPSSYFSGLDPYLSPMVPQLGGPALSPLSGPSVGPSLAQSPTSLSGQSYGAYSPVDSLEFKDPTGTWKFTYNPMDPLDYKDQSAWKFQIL
ETV1, sequence (P50549 whole entry): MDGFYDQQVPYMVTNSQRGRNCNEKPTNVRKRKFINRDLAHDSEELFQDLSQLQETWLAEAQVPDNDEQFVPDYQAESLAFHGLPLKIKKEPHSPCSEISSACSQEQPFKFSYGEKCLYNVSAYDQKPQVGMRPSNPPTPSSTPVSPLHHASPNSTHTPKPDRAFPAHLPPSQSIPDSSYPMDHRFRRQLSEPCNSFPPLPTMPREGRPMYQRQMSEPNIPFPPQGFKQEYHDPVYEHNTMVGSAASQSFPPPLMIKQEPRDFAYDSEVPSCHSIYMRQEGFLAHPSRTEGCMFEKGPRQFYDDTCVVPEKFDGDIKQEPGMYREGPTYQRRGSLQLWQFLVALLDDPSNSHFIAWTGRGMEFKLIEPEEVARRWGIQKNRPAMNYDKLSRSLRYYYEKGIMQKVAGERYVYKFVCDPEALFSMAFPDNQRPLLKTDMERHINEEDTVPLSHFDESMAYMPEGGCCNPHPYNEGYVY

Sequence: AAACTA
- binding signal (FLI1): 1.17 fold enrichment (6-mer frequency, TF over GST control)
- binding signal (ELK1): 1.23 fold enrichment (6-mer frequency, TF over GST control)
- binding signal (GABPA): 1.23 fold enrichment (6-mer frequency, TF over GST control)
- binding signal (ERG): 1.23 fold enrichment (6-mer frequency, TF over GST control)
- binding signal (ELF1): 1.27 fold enrichment (6-mer frequency, TF over GST control)
- binding signal (EHF): 1.32 fold enrichment (6-mer frequency, TF over GST control)
- binding signal (SPI1): 1.22 fold enrichment (6-mer frequency, TF over GST control)
- binding signal (SPIB): 1.22 fold enrichment (6-mer frequency, TF over GST control)
- binding signal (ELK3): 1.34 fold enrichment (6-mer frequency, TF over GST control)
- binding signal (FEV): 1.29 fold enrichment (6-mer frequency, TF over GST control)
- binding signal (ETV5): 1.3 fold enrichment (6-mer frequency, TF over GST control)
- binding signal (HSF1): 1.31 fold enrichment (6-mer frequency, TF over GST control)
- binding signal (SPIC): 1.18 fold enrichment (6-mer frequency, TF over GST control)
- binding signal (ELF4): 1.33 fold enrichment (6-mer frequency, TF over GST control)
- binding signal (ELK4): 1.22 fold enrichment (6-mer frequency, TF over GST control)
- binding signal (ETV2): 1.29 fold enrichment (6-mer frequency, TF over GST control)
- binding signal (ELF3): 1.09 fold enrichment (6-mer frequency, TF over GST control)
- binding signal (CRX): 1.35 fold enrichment (6-mer frequency, TF over GST control)
- binding signal (ETV1): 1.36 fold enrichment (6-mer frequency, TF over GST control)
